The values below come from PubChem BioAssay AID1159606 (Sanford-Burnham Center for Chemical Genomics, 2016).

The campaign covered roughly 360,000 compounds. About 7,300 (2%) were called active. The sample as a whole holds a higher share of actives than the screen did. Values without a mark were called inactive. No stated cut-off is given here; in the data, active means inhibition above about 50%; inactive means the rest.

A short description of this test: blockers of TWEAK-induced Fn14 reporter activity – luciferase reporter cells, uHTS, primary screen (AID 1159606). The note with it: TWEAK-stimulated Fn14 reporter cells, luciferase luminescence, 8 h; at 10 µM; hits give high values. (Reporter assays use an easily measured gene product as a stand-in for the process of interest.)
As to `COCCNc1nc2nonc2nc1N1CCCC1c1nccs1` (stereo unspecified), the inhibition (usually the drop in the measured response relative to a control, in per cent) was -4.57%.

Regarding `Cc1ccc(S(=O)(=O)N(CC(=O)Nc2cccc([N+](=O)[O-])c2)Cc2ccc(Cl)cc2)cc1`, the inhibition was 51.2% (active).

As to `CCC(C)N1C(=O)S/C(=C/c2ccc(Sc3nc4ccccc4[nH]3)o2)C1=O` (stereo unspecified), the inhibition was 69.5% (active).

Consider `COCCN(C(=O)C(C)C)c1nnc(-c2ccc(C(C)(C)C)cc2)s1`, for which the inhibition is -18%.

Turning to `CCc1nc2ccc(C(=O)NC3CCN(Cc4ccccc4)CC3)cn2c1N(CC)CCOC`, the inhibition is -14.1%.

As for `Cc1ccc(OCC(=O)N2CCN(S(=O)(=O)c3ccc(Cl)s3)CC2)cc1C`, the inhibition was 10.7%.

For `CCc1ccc(NC(=O)Nc2ccncc2)cc1`, the inhibition was -5.44%.

On to `O=C(NCC(=O)N1CCN(c2ccccc2O)CC1)c1ccc2ccccc2c1`, for which the inhibition was -22.9%.

For the compound `O=S1(=O)CCC(NC(=S)SCc2ccccc2Br)C1` (stereo unspecified), the inhibition was 54.2% (active).

As for `CN(C)S(=O)(=O)c1ccc(N2CCCC2)c(C(=O)Nc2cccc(F)c2)c1`, the inhibition was 0.2%.

As to `CCOc1ccc2c(c1)c(=O)c(S(=O)(=O)c1ccc(C)cc1)cn2CC`, the inhibition is -0.17%.

Turning to `O=C1CCCCN1CCCC(=O)N1CCCC(Nc2ccc(F)cc2)C1` (stereo unspecified), the inhibition is 10.3%.

Take `Cc1ccc(C)c(Cn2nnc3c(=O)[nH]c(C(=O)Nc4ccc(F)cc4)nc32)c1`: the inhibition was -5.18%.

For the compound `CCC(=O)Nc1nnc(S(=O)(=O)N2CCCc3ccccc32)s1`, the inhibition was -3.9%.

Take `COc1ccc(-c2cc(C(=O)NCCCN3CCCC3=O)c3ccccc3n2)cc1OC`: the inhibition was -9.51%.

For the compound `CNC(=O)NCCN1CCCC1=O`, the inhibition was -16.3%.

Turning to `CC(=O)Nc1ccc(C=CC(=O)c2ccc([N+](=O)[O-])cc2)cc1`, the inhibition was 5.86%.

Consider `CCCNS(=O)(=O)c1ccc(CCC(=O)NCc2cccnc2)cc1`, for which the inhibition was 6.9%.

Turning to `COc1ccc(OC)c(C(=O)c2coc3ccc(O)c(CN4CCOCC4)c23)c1`, the inhibition is 28.4%.

Turning to `COc1ccc(CNC(=O)CN2C(=O)c3ccccc3S2(=O)=O)cc1`, the inhibition is 8.55%.

Consider `COc1cccc(-c2ccc(SCC(=O)N3CCN(c4ccccc4)CC3)nn2)c1`, for which the inhibition is -23.8%.

For the compound `CN(C)Cc1ccc(F)cc1Sc1cc(Cl)ccc1Cl`, the inhibition was 5.28%.

Turning to `O=C1C2C3C=CC(C4CC34)C2C(=O)N1c1nccs1` (stereo unspecified), the inhibition is 17.6%.

Turning to `O=C(NCCOc1ccccc1)c1ccccc1`, the inhibition was 54.9% (active).

As for `Cc1ccc(NC(=O)N2CCC(c3nc4c(nnn4Cc4c(F)cccc4Cl)c(=O)[nH]3)CC2)cc1`, the inhibition was 19.1%.

For the compound `Cc1ccc(-c2nc3ccc(Cl)cn3c2Cc2ccccc2)cc1`, the inhibition was -22%.

As to `C[C@H](CO)N1C[C@H](C)[C@@H](CN(C)Cc2ccc3c(c2)OCO3)OCc2cnnn2CCCC1=O`, the inhibition is -16.3%.

On to `O=C(CNS(=O)(=O)c1cccc(C(F)(F)F)c1)Nc1ccccc1F`, for which the inhibition was -3.29%.

As for `NC(=O)COC(=O)c1sc2cc(F)ccc2c1Cl`, the inhibition is -16.4%.

Consider `Cc1nc(Nc2ccccc2F)c2nnn(Cc3ccccc3Cl)c2n1`, for which the inhibition was 20%.

As for `COC(=O)[C@]12CCCCC=C1N(CCC1=CCCCC1)C(=O)[C@H](CC(=O)N1CCSCC1)C2`, the inhibition is -9.15%.

For the compound `Cc1noc(C)c1C(=O)N(CC(=O)NC1CCCC1)Cc1ccccc1F`, the inhibition is -13.7%.

Take `O=c1cc(CO)oc(C(Nc2cccc(C(F)(F)F)c2)c2ccccn2)c1O` (stereo unspecified): the inhibition is -5.67%.

Take `CCCn1c(N)c(C(=O)CSc2nnc(Cc3cccs3)n2C2CC2)c(=O)[nH]c1=O`: the inhibition is -4.97%.

Take `Cc1ccc([C@H]2C[C@H](O)[C@@H](n3cc(COC(=O)c4ccccc4)nn3)CN2C(=O)C2CCCCC2)cc1`: the inhibition was 21%.

As for `COc1ccc(/C=C/C(=O)c2ccc(NS(=O)(=O)c3ccc(C)cc3)cc2)cc1O`, the inhibition was 60.9% (active).

As for `Cc1ccc(-n2c(SCC(=O)N3CCC(C(=O)O)CC3)nc3ccccc3c2=O)cc1C`, the inhibition is 58.6% (active).

`CCN1CCC(O)(/C=C/c2ccc(C)cc2)C(C(=O)/C=C/c2ccc(C)cc2)C1` (stereo unspecified): the inhibition is 88.3% (active).

`Cc1ccnc(N2C(=O)c3ccccc3C2Nc2ccc3c(c2)OCCO3)c1` (stereo unspecified): the inhibition was 61.2% (active).

On to `O=C(Nc1cccc(S(=O)(=O)N2CCCC2)c1)c1cncc(Br)c1`, for which the inhibition was 13.2%.

Turning to `CCNc1nc(N)nc(-c2cc(Cl)ccc2OC)n1`, the inhibition is -2.01%.

Take `Cc1cc(S(=O)(=O)N2CCOCC2)ccc1OCC(=O)N1CCOCC1`: the inhibition is 3.41%.

`CN1CCN(C(=O)c2ccc(NC(=O)c3ccc(Br)o3)cc2)CC1`: the inhibition was 2.47%.

As for `O=c1oc2ccccc2cc1-c1csc(Nc2ccc(O)cc2)n1`, the inhibition was 82.7% (active).

For `O=C(OCc1ccccc1F)c1ccc2c(c1)OCCO2`, the inhibition is -12.5%.

`Cc1ccc(C)c(NC(=O)CN(C)C(=O)c2ccc3ncsc3c2)c1`: the inhibition was 1.46%.

Regarding `CN(C(=O)Nc1ccc(Cl)cc1)n1cnc2ccccc2c1=O`, the inhibition is 1.4%.

Take `Cc1ccc(Cn2cc(CN3CC(N4CCN(C)CC4)CS3(=O)=O)nn2)cc1` (stereo unspecified): the inhibition was -2.98%.

Turning to `Cc1nc(N2CCOCC2)c2c(C)c(C(=O)Nc3ccc(C(F)(F)F)cc3)sc2n1`, the inhibition is -3.25%.

For `C=CCn1c(=NC(=O)c2cccs2)sc2cc(NC(C)=O)ccc21`, the inhibition is -34.5%.

On to `CC(=O)c1cccc(NC(=O)C2CCN(C(=O)c3ccccc3Cl)CC2)c1`, for which the inhibition was -5.45%.

For the compound `COc1ccc(NC(=S)NC2CCS(=O)(=O)C2)cc1` (stereo unspecified), the inhibition is -0.47%.

For the compound `Cc1cc(=O)c2ccc(NC(=O)c3ccccc3)cc2[nH]1`, the inhibition was -10.3%.

Take `C[C@H](CO)N1C[C@H](C)[C@H](CN(C)C(=O)Nc2ccc(C(F)(F)F)cc2)Oc2c(NC(=O)c3ccncc3)cccc2C1=O`: the inhibition was 7.86%.

In the case of `Cc1ccc(C(=O)CN2C(=O)NC3(CCc4ccccc43)C2=O)c(C)c1` (stereo unspecified), the inhibition is -25.2%.

For `OCCC#Cc1ccc(N2C(c3ccsc3)=Cc3ccc(F)cc3C2c2c[nH]c3ccccc23)cc1` (stereo unspecified), the inhibition was 11.2%.

In the case of `Cc1cc(C)cc(N(CCC#N)C(=O)CN2C(=O)NC3(CCCC3)C2=O)c1`, the inhibition was -2.17%.

`CC(C)(C)n1ncc2c(=O)n(Cc3ccc(Cl)cc3)cnc21`: the inhibition is 68.2% (active).

Take `COc1ccc(C(=O)/C=C/Nc2ccccn2)cc1`: the inhibition is 97.4% (active).

In the case of `Cc1c(CCC(=O)O)c(=O)oc2c(C)c(OCc3ccccc3Cl)ccc12`, the inhibition is 55.7% (active).

On to `CC(=NCc1ccco1)c1c(C(F)(F)F)[nH]n(-c2nc3ccccc3s2)c1=O`, for which the inhibition is 75.8% (active).
